From PubChem
Hits are enriched below; roughly 0.93% of the tested compounds scored in any of these assays.
CDC25B CDK2 inh: human CDC25B-CDK2/CyclinA binding inhibition. P30305+P24941. HTRF CDC25B-CDK2/CyclinA binding, anti-His/anti-Flag; stronger effect = higher value. z-score (test concentration not listed). hit rate 0.72% among 94,000. AID 1259370; in the data active = z-score above about 3.2
HIV TAR-Tat: HIV-1 TAR-Tat binding disruption; HIV-1 TAR RNA, Tat peptide displacement FRET; stronger effect = higher value; hit rate 0.6% among 100,000; z-score (concentration not given with the values); active = z-score of 3 or more in at least 2 runs
Starred values were filed as active, the others as inactive; . = no result shown.

SMILES | CDC25B CDK2 inh | HIV TAR-Tat
CCCCN(CC)C(=O)c1cc2ccc3cccnc3c2[nH]1 | . | 1.3
O=C(Nc1ccccc1Br)N1CCn2cccc2C1Cc1ccccc1 (stereo unspecified) | . | -1.89
CC(C)NC(=O)c1ccc2c(c1)CCN2S(C)(=O)=O | -0.84 | 1.49
O=C(O)CSCC(=O)Nc1cc(C(F)(F)F)cc(C(F)(F)F)c1 | 8.45* | .
CS(=O)(=O)N1CCCc2cc(C(=O)N3CCOCC3)ccc21 | -1.45 | 2.18
COC(=O)c1ccccc1Nc1nc(-c2ccccc2)cc(-c2ccc(C)cc2)n1 | -0.42 | .
O=C(CSc1ccsc1[N+](=O)[O-])Nc1c(F)cc(F)cc1Br | 1.52 | 2.91
O=c1c(-c2ccccc2)c(C(F)(F)F)oc2c(CN3CCCC3)c(O)ccc12 | 15.3* | 0.65
CCN(CC)CCNc1cc(N2CCOCC2)c2noc3c2c1C(=O)c1ccccc1-3 | -4.91 | 6.47*
COc1cccc(O)c1O | . | 13.4*
CCOc1cc(C2CC(=O)N3CN(c4ccc(C)c(C)c4)CSC3=C2C#N)ccc1O (stereo unspecified) | 1.95 | 2.23
COc1ccc(/C=C(\C#N)C(N)=S)cc1 | 1.55 | .
CCCc1cc(C(N)=S)ccn1 | . | 22.2*
CNS(=O)(=O)c1cn(CC(=O)N(C)C2CCCCC2)cc1S(=O)(=O)NC | . | -0.16
CCc1ccc2occ(CC(=O)Nc3sc4c(c3C(=O)NCc3ccco3)CCCC4)c2c1 | -1.1 | 2.18
Nc1ccc2nc(-c3ccc(Cl)cc3)[nH]c2c1 | -1.99 | 5.14*
CC(C)(C)c1nnc2sc(SCC(=O)Nc3ccc(F)cc3)nn2c1=O | . | -0.16
Cc1nc2cc(NCc3ccco3)ccc2n1C | 16.1* | -0.08
C1=C(CCNc2nn3nnnc3c3ccccc23)CCCC1 | . | 0.57
CC(=O)N1c2ccc(S(=O)(=O)N3CCOCC3)cc2CC1C(=O)NC1CC1 (stereo unspecified) | . | 1.85
COc1cccc(-c2noc(NCc3ccc4c(c3)OCO4)n2)c1 | . | 0.66
Cc1ccc(/C=C/c2nn3c(-c4ccoc4C)nnc3s2)cc1 | -1.26 | 0.92
O=C(Nc1c(C(=O)c2ccc(F)cc2)oc2ccccc12)c1cc(=O)c2ccccc2o1 | -0.23 | -0.51
Clc1ccc(Cc2nnc3sc(-c4ccncc4)nn23)cc1 | -1.16 | -0.56
CC(C)OC(=O)Cn1c2ccc(Br)cc2c2nc3ccccc3nc21 | -0.43 | 2.79
SMILES | CDC25B CDK2 inh | HIV TAR-Tat
COC(=O)c1ccc2[nH]c3c(c2c1)CCCC3 | -2.95 | .
O=C(NCc1ccccc1)c1sc(=S)n2c1[nH]c(=O)c1ccccc12 | . | 8.36*
CCOc1cc(C2CC(=O)N3CN(c4ccc(C)cc4)CSC3=C2C#N)ccc1O (stereo unspecified) | 3.2* | 2.96
CC(C)CNc1cc(N2CCCC2)c2noc3c2c1C(=O)c1ccccc1-3 | -1.2 | 0.45
O=C(/C=C/c1ccc(O)c(O)c1)O[C@H](Cc1ccc(O)c(O)c1)C(=O)O | . | 16.6*
CC(=O)C[n+]1cccc2cccc(O)c21 | 2.21 | .
COc1ccc(C)cc1N1CC(O)=C(c2nc3ccc(C)cc3[nH]2)C1=N | -1.35 | 2.02
COc1ccc(-c2nc3c(c(=O)[nH]2)Cc2cc(Br)cc(OC)c2O3)cc1OC | -0.88 | 12.7*
CC(C(=O)NCc1ccco1)n1sc2ccccc2c1=O (stereo unspecified) | -1.84 | 3.64*
O=C(CCC(=O)N1CCOc2ccc(Cl)cc21)N1CCOCC1 | -1.55 | -1.16
COc1ccc(CNS(=O)(=O)c2cc(-c3onc(C)c3C)ccc2OC)cc1 | . | 0.96
Cc1ccc(Nc2nc(-c3ccc(O)cc3)cs2)nc1 | -1.6 | 1.86
COc1cc2c(cc1OC)C(C(=O)NCCCN1CCCC1=O)C1c3ccccc3CCN1C2=O (stereo unspecified) | 0.45 | .
CCc1nn(CC(=O)NCCCN2C(C)CCCC2C)c(=O)c2cc3sc(C)cc3n12 (stereo unspecified) | -0.12 | 1.39
Cc1ccc(-n2cnc3cc(NCc4ccncc4)ccc32)cc1 | 3.5 | -0.08
CC(C)(C)NS(=O)(=O)c1ccc2c(c1)CCCC(=O)N2 | . | 1.62
Cc1ccc(CNC(=O)CC(C)CC2=NS(=O)(=O)c3ccccc3N2)o1 (stereo unspecified) | . | 0.5
Cc1nnc2sc(/C=C/c3ccco3)nn12 | -1.1 | 10.7*
Fc1ccc(C2=Nc3ccc(Br)cc3NC(c3cccnc3)=N2)cc1 | -1.34 | 0.49
CN(C)CCCNc1cc(N2CCCC2)c2noc3c2c1C(=O)c1ccccc1-3 | 1.88 | 8.82*
Cc1ccccc1C(=O)Nc1nc(SCc2ccc(Cl)cc2)n[nH]1 | -1.66 | .
CCOc1cc(C2CC(=O)N3CN(c4ccc(CC)cc4)CSC3=C2C#N)ccc1O (stereo unspecified) | 1.17 | 23.7*
CCS(=O)(=O)n1nc(-c2ccccc2OC)cc1N | -1.51 | .
O=C(Nc1ccc(Br)cc1)N1CCSc2ncccc21 | . | 0.44
CCCN1CCN(c2cc(NCCOC)c3c4c(onc24)-c2ccccc2C3=O)CC1 | -2.15 | -0.12
SMILES | CDC25B CDK2 inh | HIV TAR-Tat
Cc1ccc(-n2ncc3c(NCc4ccc(F)cc4)ncnc32)cc1C | . | 0.21
O=C(O)C1CSC(c2ccccc2)N1C(=O)c1ccccc1 (stereo unspecified) | . | 0.97
C/S(=N\S(=O)(=O)c1ccc(Cl)cc1)c1sc(Cl)c2c1C(=O)CC(C)(C)C2 (stereo unspecified) | -0.69 | .
O=C(CSc1n[nH]c(-c2ccco2)n1)c1c[nH]c2ccccc12 | -1.47 | 2.51
CCN(CC)CCNC(=O)c1ccc2c(=O)[nH]c3c(C(=O)NC(C)C)sc(=S)n3c2c1 | . | 6.41*
CCN1C(=O)CCc2cc(NS(=O)(=O)c3ccc(Br)cc3)ccc21 | . | 1.03
Cc1cc(-c2ccccc2)c2c(n1)sc1c(O)cc(=O)[nH]c12 | -1.59 | -1.13
CC(C)OC(=O)C(C(=O)C(F)(F)F)c1cc(NS(=O)(=O)c2ccccc2)c2ccccc2c1O (stereo unspecified) | -0.59 | .
COc1ccccc1-n1c(N)c(C(=O)Nc2ccccc2)sc1=S | -0.14 | 0.23
CN1CCc2c(sc3c2C(=O)NC(c2ccc(O)c(O)c2)N3)C1 (stereo unspecified) | -0.12 | 12.6*
COc1ccc(-c2noc(-c3nnn(-c4ccc(C)c(C)c4)c3N)n2)cc1 | . | 4.68*
O=C1c2cc(O)cc(O)c2OC[C@@H]1c1ccc(O)c(O)c1 | . | 22.7*
O=C(NCCn1c(-c2ccccc2)nc2ccccc21)NC1CCCCC1 | . | 0.8
COc1cc(-c2coc3cc(OC)c(OC)c(OC)c3c2=O)cc(OC)c1OC | . | 3.17
CCOc1ccc(N2CSC3=C(C#N)C(c4ccc(C)o4)CC(=O)N3C2)cc1 (stereo unspecified) | 3.39* | 0.86
Cc1ccnc(Nc2nc(-c3ccc(O)cc3)cs2)c1 | 0.67 | 0.86
O=c1nc(/C=C/c2ccc(O)c(O)c2)oc2ccccc12 | -0.52 | 18.2*
Cc1ccc2c(C)c(C(=O)N(Cc3ccco3)C3CCS(=O)(=O)C3)oc2c1 (stereo unspecified) | -1.67 | 1.89
CCCSc1nnc(NC(=O)c2cc(=O)c3ccc(C)cc3o2)s1 | -0.94 | 1.21
O=C(O)CCCNc1cc(N2CCC(=O)CC2)c2noc3c2c1C(=O)c1ccccc1-3 | 14.1* | 26.8*
